Source: PubChem
Only some compounds are listed: those with a hit (about 5.4% of all), similar ones and a draw of the others.
NR0B1 inh = inhibits human nuclear receptor DAX1. inhibition, % at 6.75 µM. 340,000 tested, 0.99% active. P51843. HEK293 Gal4-DAX1 luciferase reporter, luminescence;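 active = inhibition above the mean over all tested compounds plus 3 SD, cut at about 4.2% in these data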;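 note: 0% = DAX1-transfected cells with DMSO and 100% = empty-vector control cells with DMSO; inhibition shows as a rise in luminescence from relieved DAX1 repression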
GAA850 FXN act = frataxin GAA850 promoter activation | AID 540364 | HEK293 lucGAA850 FXN promoter luciferase reporter, 24 h; percent of 10 µM SAHA response | 360,000 tested, 0.56% active | activation, % at 6 µM;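 active = activation above the average of all compounds screened plus 3 SD, cutoff fixed separately per campaign, cut at about 7.5% in these data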;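 note: 0% = DMSO wells and 100% = 10 µM SAHA wells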
AHR activator = activators of human aryl hydrocarbon receptor; P35869; AHR-responsive luciferase reporter cells, luminescence; activation, % at 5 µM; 320,000 tested, 2.5% active; in the data active = activation above about 47%;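 note: 0% = vehicle wells and 100% = reference agonist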
HSF1 activator = increases HSF-1 driven luciferase reporter signal; NIH3T3-HGL HSF-1 luciferase reporter, MG132, 8 h; 100% = twice DMSO control signal; activation, % at 9 µM; 300,000 tested, 1.7% active;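 active = mean replicate activation of at least 50% with a set share of replicates each reaching 50%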;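 note: 0% = median of the neutral control wells and 100% = twice that signal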
HSF1 inhib = HSF1 inhibition | NIH3T3-HGL HSE-luciferase, MG132-induced, luminescence 8 h; active compounds read low | activity change, negative = inhibition, % at 7.5 µM (by protocol) | 300,000 tested, 0.77% active;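 active = more than half of replicate wells show activity change below -50%, luminescence cut by over half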;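 note: luciferase reports HSF-1 transcriptional activity via heat shock element; 0% = median of DMSO wells and -100% = zero luminescence signal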
AHR act confirm = confirmation of human aryl hydrocarbon receptor activators | shares compounds with AHR activator | human cells, AHR-responsive luciferase reporter, luminescence | activation, % at 9 µM | 2,300 tested, 87% active | AID 2845; in the data active = activation above about 49%;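 note: HepG2 hepatoma cells carrying a DRE-driven firefly luciferase reporter; 0% = vehicle wells and 100% = reference agonist wells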
PXR counter = activates human PXR in AHR activator counter-screen; shares compounds with AHR activator; cell-based PXR reporter, luciferase luminescence; activation, % at 11.6 µM; 2,300 tested, 88% active; AID 434939; in the data active = activation above about 11%;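 note: human hepatoma DPX-2 cells expressing full-length human PXR; 0% = DMSO and 100% = reference agonist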
Target sequence (O75469 whole entry, looked up): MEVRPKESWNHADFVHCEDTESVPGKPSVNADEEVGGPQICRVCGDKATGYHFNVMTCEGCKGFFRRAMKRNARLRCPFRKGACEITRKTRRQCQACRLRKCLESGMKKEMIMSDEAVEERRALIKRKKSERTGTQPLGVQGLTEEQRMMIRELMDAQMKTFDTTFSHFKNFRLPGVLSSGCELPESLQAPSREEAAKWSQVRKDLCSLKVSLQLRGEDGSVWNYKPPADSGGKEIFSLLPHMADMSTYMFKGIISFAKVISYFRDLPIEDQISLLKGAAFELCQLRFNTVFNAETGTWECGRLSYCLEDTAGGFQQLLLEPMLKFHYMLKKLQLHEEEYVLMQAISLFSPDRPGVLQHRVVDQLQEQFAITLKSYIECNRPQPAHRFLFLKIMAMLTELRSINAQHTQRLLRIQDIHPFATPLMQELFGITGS
* hit, by the source's call; ? = inconclusive; nt = not tested or not shown.

SMILES	NR0B1 inh	GAA850 FXN act	AHR activator	HSF1 activator	HSF1 inhib	AHR act confirm	PXR counter
O=C(/C=C/c1ccc(Cl)c([N+](=O)[O-])c1)Nc1ccc(NC(=O)c2ccco2)cc1	0	4	nt	-3	-2	nt	nt
CC(C#Cc1ccc2c(c1)COc1c3ccccc3nn1-2)OC(C)(C)C (stereo unspecified)	0	3	-2	7	7	nt	nt
Cn1cnnc1SCC(=O)Nc1nc(-c2ccccc2)cs1	nt	1	12	3	-1	nt	nt
CC(=O)c1oc2ccccc2c1N	1	1	7	-6	-9	nt	nt
COc1ccc(C(CC(=O)c2ccccc2)CC(=O)c2ccccc2)cc1	1	0	-1	7	2	nt	nt
CCOc1ccc2nc(/N=C/c3c(C)[nH]n(-c4ccc(C)cc4)c3=O)sc2c1	1	4	89*	21	9	67*	22*
O=C1N/C(=N\N=C\c2ccco2)SC1Cc1ccccc1[N+](=O)[O-] (stereo unspecified)	0	1	83*	5	14	71*	28*
O=S(=O)(Nc1ccc2c(c1)OCCO2)c1c(F)cccc1F	0	4	1	-23	-21	nt	nt
O=C(NCCc1ccccc1)c1ccc(-c2ccc(F)c(F)c2)c2ccoc12	nt	-1	nt	nt	nt	nt	nt
CCC(=O)NC1OC(CO)C(O)C(O)C1O (stereo unspecified)	1	1	-2	42	15	nt	nt
Fc1ccc2cnc(-c3cccnc3)cc2c1	1	1	89*	nt	nt	87*	26*
O=C(Nc1ccc2c(c1)OCO2)c1ccc2c(c1)OCO2	-1	2	91*	39	12	19	18*
COc1ccc(Nc2nc(C)cc(C)c2C#N)cc1OC	0	-3	114*	-61	?	59*	20*
CC(=O)N1CCN(C(=O)CSc2nnc(C)n2-c2ccccc2)CC1	0	2	3	4	4	nt	nt
C#Cc1ccc2c(c1)COc1c3ccccc3nn1-2	2	4	88*	61*	34	62*	25*
Cc1occc1C(=O)Nc1ccc2c(c1)OCO2	1	1	125*	21	13	51*	47*
COc1ccc(Cl)cc1NC(=O)COC(=O)Cc1cc(OC)c(OC)c(OC)c1	-1	0	4	nt	nt	nt	nt
COc1ccc(OC)c(S(=O)(=O)N2CCCC(C(=O)NCc3cccnc3)C2)c1 (stereo unspecified)	2	1	0	-20	-2	nt	nt
Cc1nnc(Nc2ccccn2)c2ccccc12	0	-1	148*	2	0	143*	58*
Cc1nc(-c2cccnc2)sc1C(=O)Nc1ccc(C(F)(F)F)cc1	-1	1	95*	-21	-2	61*	10*
O=C(c1cc2nc(-c3ccc(F)cc3)cc(C(F)(F)F)n2n1)N1CCCCC1c1cccnc1 (stereo unspecified)	-3	-4	-6	4	-15	nt	nt
O=C(CSc1nc2ccccc2c2nc3ccccc3n12)NCc1ccco1	-2	2	80*	103*	45	50*	48*
Fc1ccc(N2Cc3ccsc3C=N2)cc1	0	2	37	6	16	nt	nt
O=C(Nc1ccc(Br)cc1)c1cccc(-n2cnnn2)c1	-1	-1	91*	25	5	103*	29*
CC(=O)Nc1ccc2c(c1)nc1n2CCN(C2CCCCC2)C1	1	6	nt	nt	nt	nt	nt
SMILES	NR0B1 inh	GAA850 FXN act	AHR activator	HSF1 activator	HSF1 inhib	AHR act confirm	PXR counter
O=c1nc2c(-c3ccccc3F)n[nH]n2c2ccccc12	1	6	111*	0	-7	182*	26*
COc1ccc(/C=C2\SC(=S)N(CC(=O)NC3CCS(=O)(=O)C3)C2=O)cc1 (stereo unspecified)	1	-1	2	7	10	nt	nt
Cc1cc(-c2onc(C)c2C(=O)Nc2ccc(C(F)(F)F)cc2)no1	0	2	84*	-4	0	95*	39*
Cc1cc(/C=C2/NC(=O)NC2=O)c(C)n1-c1ccccn1	1	3	137*	10	4	88*	23*
COc1nc(Nc2ccc3c(c2)OCO3)nc(OC)n1	0	3	119*	-8	5	109*	18*
CN(C)c1ccc(/C=N\NC(=O)c2csnn2)cc1	0	2	111*	14	18	55*	10*
CN(CCOc1ccc(Cl)cc1)C(=O)C1CCN(C(=O)c2ccc(Cl)cc2)CC1	1	2	-2	-6	2	nt	nt
COc1ccc(Nc2ncnc3nc[nH]c23)cc1OC	0	0	90*	9	-1	75*	21*
C/C(=N/NC(=O)Cc1cccs1)c1ccco1	1	2	0	3	-9	nt	nt
CSc1nnc2c(n1)[nH]c1c(C)cccc12	0	1	29	12	-3	nt	nt
COc1cccc2c(=O)c3cccc(N)c3[nH]c12	0	2	80*	0	-3	60*	nt
Cc1ccc(-n2c(C)cc(C(=O)CSc3n[nH]c(N)n3)c2C)cc1	-1	3	9	-9	13	nt	nt
CN(C)CCNC(=O)c1sc2nc(-c3ccccc3)cc(C(F)(F)F)c2c1N	0	-1	91*	3	1	100*	11*
CCC(c1nnc(SCC(=O)Nc2ccc(C(=O)N(C)C)cc2)n1Cc1ccccc1)N(C)C (stereo unspecified)	1	0	1	-16	-8	nt	nt
N#C/C(=C/c1ccc(Sc2nc3ccccc3[nH]2)o1)c1cccc(Br)c1	-1	2	83*	9	15	43	84*
Cn1c(-c2ccsc2)c(-c2cccs2)c2cc(-c3cccc4[nH]ccc34)ccc21	1	1	112*	nt	nt	101*	79*
Cc1ccccc1C(=O)Nc1ccc(Br)c(C)n1	0	3	88*	46	18	130*	52*
O=C(O)c1cc(S(=O)(=O)Nc2ccc3c(c2)OCCO3)c(Cl)cc1Cl	0	-11	83*	-71	-69*	15	14*
COC(=O)CSc1nc(-c2ccccc2)nc2ccc(F)cc12	2	-1	35	19	-5	nt	nt
Nc1c2c(nc3ccccc13)N(c1ccccc1)CC2	-1	0	143*	-61	-53*	105*	22*
COC(=O)N/N=C\c1ccccc1OC/C=C/c1ccccc1	1	6	nt	20	14	nt	nt
Clc1ccccc1N=C1NN=C(c2cccs2)CS1	4	6	139*	23	-1	130*	36*
C/C(=N\Nc1nc(C(C)(C)C)cs1)c1ccc(O)cc1	-1	1	23	-15	0	nt	nt
N/C(=N\OC(=O)c1ccccc1Cl)c1cccnc1	1	3	102*	47	16	104*	5
COc1cc(NC(=O)C/C(C)=N/NC(=O)C(OC)c2ccccc2)c(OC)cc1Cl (stereo unspecified)	0	0	105*	-13	4	24	10
Cc1ccc(C(=O)Nc2ccc3c(c2)OCO3)cc1NC(=O)c1ccco1	2	1	122*	10	4	86*	33*
